This note sets out measurements from PubChem BioAssay (NCATS).

Experiment [1] has as its target Lysosomal acid glucosylceramidase (Homo sapiens) (UniProt P04062). The experiment in a line: Glucocerebrosidase-p2 (AID 348; in the data active = potency below about 10 µM; also: potency is read from the fitted curve at half-maximal effect). Conditions: purified GBA, blue fluorogenic substrate, 40 min. A digest of the protocol: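 Compounds titrated from 0.6 nM upwards against 0.2 nM enzyme in pH 5.9 citric acid/KH2PO4, taurocholate, tween-20; blue fluorogenic substrate 80 uM, 40 min room temperature, stopped and read Ex 365/Em 440 for AC50.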

Experiment [2] in a line: AP1 Signaling Pathway (AID 357).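 Also: ME-180 reporter cells stimulated with EGF at its EC50 level; % is scaled to controls: 0 for no effect and ±100 for the full control effect.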 Conditions: ME-180 AP-1-bla reporter, EGF-induced, beta-lactamase ratio, 5 h; at 7.69 µM (top of the series) unless noted. A digest of the protocol:
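In this screen, ME-180 cells in Opti-MEM with 0.5% dialyzed FBS received EC50 EGF and compound titrations for 5 h. AP-1 reporter beta-lactamase was detected via CCF4 ratio, giving AC50 for positive and negative modulators.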

The target of experiment [3] is Cytochrome P450 1A2 (Homo sapiens) (UniProt P05177). The experiment in a line: p450-cyp1a2 (AID 410; calls by dose curve; also: potency is read from the fitted curve at half-maximal effect;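 as to activity change, negative = inhibition: -100% = full effect of reference inhibitor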). Conditions: recombinant CYP1A2, luciferin-ME demethylation, luminescence; series mostly up to 57 µM. A digest of the protocol:
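Human CYP1A2 (20nM) demethylated Luciferin-ME at its Km (100uM) in 100mM KPO4. After 10 min compound preincubation, NADPH regeneration ran the reaction 60 min at room temperature. Luciferin was read by luminescence, normalized to 57 uM furafylline.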

A short description of experiment [4]: Stat Signaling Pathway (AID 446).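 Also: ME-180 cervical cancer cells given 40 pM IL-6 alongside compound; SIE-controlled beta-lactamase reporter measured as 460/530 nm FRET emission ratio; % is scaled to controls: 0 for no effect and ±100 for the full control effect.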 The following applies: ME-180 (cervical carcinoma) SIE beta-lactamase reporter, IL-6 stimulated, 5 h; at 7.69 µM (top of the series) unless noted. A digest of the protocol:
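ME-180 cells carrying a SIE-driven beta-lactamase reporter are stimulated with 40 pM IL-6 for 5 h at 37C in the presence of compound. The 460/530 nm FRET substrate ratio is read after 2.5 h at RT. Data are normalised to 300 pM IL-6 and to 125 nM JAK inhibitor controls.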

Experiment [5] deals with Glucocorticoid receptor (Homo sapiens) (UniProt P04150). The experiment in a line: GR-GFP Redistribution (AID 450;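 active = compounds whose dose series gives a full or clear partial fitted curve of increased nuclear translocation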; also: potency is read from the fitted curve at half-maximal effect). The following applies: U2OS GR-GFP nuclear translocation, laser cytometry, 2 h.
For experiment [6] the target is unchanged. The experiment in a line: GR-EFC Redistribution (AID 451; calls by dose curve; also: potency is read from the fitted curve at half-maximal effect). Conditions: CHO-K1 GR-EFC translocation, beta-gal luminescence, 2 h. A digest of the protocol: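 Translocation of GR-ED fusion to nuclear EA restores b-gal, read by luminescence after 1 h room-temperature detection. Engineered CHO-K1 biosensor cells, 1,000/well, exposed 2 h at 37 C to titrations up to 46 uM final.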

Experiment [7] concerns the target Mitogen-activated protein kinase 10 (Mus musculus) (UniProt Q61831). The experiment in a line: JNK3 AlphaScreen Assay (AID 530).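 Also: kinase came from lysate of stimulated human HepG2 cells; signal reports phosphorylation of biotinylated GST-cJun 1-79 at Ser73 with 10 µM ATP; % is scaled to controls: 0 for no effect and ±100 for the full control effect.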 Conditions: JNK3 lysate, c-Jun phosphorylation; series mostly up to 57.1 µM. A digest of the protocol: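 Room-temperature AlphaScreen kinase assay; pre-activated HepG2 lysate as JNK3 source, biotin-GST-cJun(1-79) substrate, 10 uM ATP, compound 15 min preincubation.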
(In general: Alpha assays give light when donor and acceptor beads are brought close together.)

The target of experiment [8] is 3',5'-cyclic-AMP phosphodiesterase 4B (Homo sapiens) (UniProt Q07343). The experiment in a line: qHTS Assay for Inhibitors of PDE-IV (AID 607; active = well fitted activation curve with a large enough effect in the main read-out, with a control signal flat, not every such curve was filed as active; also: % of control where 0% means no effect). The following applies: HEK293 ACTOne CNG channel cells, membrane potential fluorescence; series mostly up to 22.9 µM. A digest of the protocol:
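HEK293 ACTOne cells with CNG channel (1000/well), endogenous PDE4; membrane potential dye, compounds up to 22.9 uM final. Fluorescence Ex 535/Em 590; RO 20-1724 (100 uM final) as reference.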

The target of experiment [9] is Cytochrome P450 3A4 (Homo sapiens) (UniProt P08684). The experiment in a line: qHTS Assay for Inhibitors and Substrates of Cytochrome P450 3A4 (AID 884; active = well fitted curve in the direction sought with a large enough effect; an effect the other way counts as inactive or inconclusive; also: potency is read from the fitted curve at half-maximal effect; nearly all actives have a fitted effect of over 50% in size). The following applies: recombinant CYP3A4, Luciferin-PPXE luminescence; series mostly up to 57.1 µM. A digest of the protocol:
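20 nM human CYP3A4 with 25 uM Luciferin-PPXE (at KM) in 200 mM KPO4, preincubated 10 min with compound; NADPH regeneration started a 60 min RT reaction. Luciferin detected by luminescence, normalized to 57 uM ketoconazole as full inhibition.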

Experiment [10] shares this target. The experiment in a line: qHTS Assay for Activators of Cytochrome P450 3A4 (AID 885; active = well fitted curve in the direction sought with a large enough effect; an effect the other way counts as inactive or inconclusive; also: nearly all actives have a fitted effect of over 65% in size). Conditions: recombinant CYP3A4, Luciferin-PPXE luminescence, 60 min; series mostly up to 57.1 µM. A digest of the protocol: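 Human CYP3A4 (20 nM) with Luciferin-PPXE at 25 uM (its KM) in 200 mM KPO4; 10 min compound preincubation, then NADPH regeneration and 60 min reaction at RT. Luciferin read by luminescence; normalized to 57 uM ketoconazole full inhibition.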

A short description of experiment [11]: Confirmation and Secondary Assay for Modulators of Hemoglobin Beta Chain Splicing at IVS2 654 locus (AID 910; active = well fitted curve in the direction sought with a large enough effect; an effect the other way counts as inactive or inconclusive;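 also: HeLa cells stably carrying EGFP split by mutant beta-globin IVS2-654 intron; per-well total GFP intensity by laser scanning cytometry after 2-day treatment; % of control where 0% means no effect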). The following applies: HeLa EGFP-654 splicing reporter, GFP fluorescence, 48 h; series mostly up to 38.3 µM. A digest of the protocol: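 Readout: per-well total peak green fluorescence (488 nm ex, 500–520 nm em) from objects 5–250 µm, reflecting correct splicing of an EGFP-654 reporter. Compounds were applied for 2 days at 37 °C to overnight-plated HeLa EGFP-654 cells; controls were DMSO and 500 nM IVS2-654 PNA.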

A short description of experiment [12]: Confirmation and Secondary Assay for Modulators of Hemoglobin Beta Chain Splicing at IVS2 705 locus (AID 930; active = well fitted curve in the direction sought with a large enough effect; an effect the other way counts as inactive or inconclusive;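 also: HeLa cells stably expressing the EGFP-705 splicing reporter; % of control where 0% means no effect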). The following applies: HeLa EGFP-705 splicing reporter, GFP fluorescence, 48 h; series mostly up to 38.3 µM. A digest of the protocol: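 Splice-correction reporter: EGFP cDNA split by beta-globin intron 2 bearing the 705 mutation, stably in HeLa. Compound incubation 2 days, 37C; fluorescent objects 5-250 µm summed per well.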

The nature of experiment [13]: qHTS Assay for Lipid Storage Modulators (AID 1519; calls by dose curve). Conditions: Drosophila S3 cells, BODIPY lipid droplet/cell ratio, laser cytometry, cells loaded with oleic acid; for activity change, negative = inhibition: at 57.5 µM (top of the series). A digest of the protocol:
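Cells seeded at 5,000 per well were treated with compounds over a concentration series and loaded with oleic acid (400 uM, as added). Lipid droplet fluorescence (488 nm excitation, 500-530 nm channel) was read by laser-scanning cytometry and normalized to 20 uM Triacsin C.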

The target of experiment [14] is Ubiquitin carboxyl-terminal hydrolase 1 (Homo sapiens) (UniProt O94782). The experiment in a line: Inhibitors of USP1/UAF1: Pilot qHTS (AID 504865; active = well fitted curve in the direction sought with a large enough effect; an effect the other way counts as inactive or inconclusive;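 also: rhodamine fluorescence freed from ubiquitin-rhodamine substrate followed over time; top concentration of the series differs between compounds; % is scaled to controls: 0 for no effect and ±100 for the full control effect; nearly all actives have a fitted effect of over 35% in size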). The following applies: purified USP1/UAF1, Ub-rhodamine cleavage fluorescence; series mostly up to 54.9 µM. A digest of the protocol:
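Enzyme-free wells gave the negative control, while test wells held 1nM USP1/UAF1 preincubated with compound for 15 min at room temperature. Ub-Rho at 150nM final started the reaction, and fluorescence at 480/540 nm was recorded kinetically.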

Experiment [15] can be described thus: NFAT Signaling Pathway (AID 444).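 Also: carbachol stimulus at about its EC50 of 1 µM final; % is scaled to controls: 0 for no effect and ±100 for the full control effect.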 The following applies: Jurkat NFAT-bla M1, carbachol, beta-lactamase ratio, 5 h; at 7.69 µM (top of the series) unless noted. A digest of the protocol: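 Read-out: CCF4 FRET ratio (460 nm/530 nm) after 1 h RT dye loading, used for %activity and AC50 from titration series. Cells: Jurkat NFAT-β-lactamase/M1 line, treated with compound plus 1 uM carbachol for 5 h, 37 °C.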

For experiment [16], the target named is Cytochrome P450 2C19 (Homo sapiens) (UniProt P33261). The experiment in a line: qHTS Assay for Inhibitors and Substrates of Cytochrome P450 2C19 (AID 899; active = well fitted curve in the direction sought with a large enough effect; an effect the other way counts as inactive or inconclusive; also: % is scaled to controls: 0 for no effect and ±100 for the full control effect; nearly all actives have a fitted effect of over 60% in size). The following applies: recombinant CYP2C19, luciferin-H EGE luminescence; series mostly up to 57.1 µM. A digest of the protocol:
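Reactions contain 5nM enzyme, 10uM Luciferin-H EGE (KM) and 50mM KPO4; compound preincubates 10 min at 37C, NADPH regeneration starts turnover for 60 min. Luminescence after detection reagent gives activity.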
Background: qHTS replaces the single test concentration by a dilution series.

Setting [17] is: measured here: cell count channel max response.
[18] abbreviates: measured here: lipid channel max response.

Results filed as inconclusive are left out. The source made the active and inactive calls. Unless noted, calls follow the shape of the dose curve; as a rule, active = well fitted curve in either direction with a large enough effect (not every such curve was filed as active); inconclusive = small, poorly fitted or top-dose-only effect, or another doubt; inactive = flat fitted curve, though single readings scatter. Some results are limits rather than exact numbers.

Chain of Cytochrome P450 1A2 (Homo sapiens) (P05177 whole entry, looked up): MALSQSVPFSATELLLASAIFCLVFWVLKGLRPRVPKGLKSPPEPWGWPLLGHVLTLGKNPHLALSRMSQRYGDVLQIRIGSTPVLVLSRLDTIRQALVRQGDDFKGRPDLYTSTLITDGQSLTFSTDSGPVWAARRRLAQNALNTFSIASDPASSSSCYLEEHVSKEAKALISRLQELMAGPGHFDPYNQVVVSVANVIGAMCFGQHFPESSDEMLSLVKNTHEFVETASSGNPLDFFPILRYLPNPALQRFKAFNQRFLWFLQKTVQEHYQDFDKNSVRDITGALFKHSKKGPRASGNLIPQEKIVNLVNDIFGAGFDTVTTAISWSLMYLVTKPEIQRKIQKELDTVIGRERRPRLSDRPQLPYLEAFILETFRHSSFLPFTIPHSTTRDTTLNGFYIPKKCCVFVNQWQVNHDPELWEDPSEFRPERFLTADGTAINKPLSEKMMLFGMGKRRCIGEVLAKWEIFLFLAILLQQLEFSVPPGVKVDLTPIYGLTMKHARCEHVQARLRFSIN
Chain of Glucocorticoid receptor (Homo sapiens) (P04150 whole entry, looked up, the tested form may be a part): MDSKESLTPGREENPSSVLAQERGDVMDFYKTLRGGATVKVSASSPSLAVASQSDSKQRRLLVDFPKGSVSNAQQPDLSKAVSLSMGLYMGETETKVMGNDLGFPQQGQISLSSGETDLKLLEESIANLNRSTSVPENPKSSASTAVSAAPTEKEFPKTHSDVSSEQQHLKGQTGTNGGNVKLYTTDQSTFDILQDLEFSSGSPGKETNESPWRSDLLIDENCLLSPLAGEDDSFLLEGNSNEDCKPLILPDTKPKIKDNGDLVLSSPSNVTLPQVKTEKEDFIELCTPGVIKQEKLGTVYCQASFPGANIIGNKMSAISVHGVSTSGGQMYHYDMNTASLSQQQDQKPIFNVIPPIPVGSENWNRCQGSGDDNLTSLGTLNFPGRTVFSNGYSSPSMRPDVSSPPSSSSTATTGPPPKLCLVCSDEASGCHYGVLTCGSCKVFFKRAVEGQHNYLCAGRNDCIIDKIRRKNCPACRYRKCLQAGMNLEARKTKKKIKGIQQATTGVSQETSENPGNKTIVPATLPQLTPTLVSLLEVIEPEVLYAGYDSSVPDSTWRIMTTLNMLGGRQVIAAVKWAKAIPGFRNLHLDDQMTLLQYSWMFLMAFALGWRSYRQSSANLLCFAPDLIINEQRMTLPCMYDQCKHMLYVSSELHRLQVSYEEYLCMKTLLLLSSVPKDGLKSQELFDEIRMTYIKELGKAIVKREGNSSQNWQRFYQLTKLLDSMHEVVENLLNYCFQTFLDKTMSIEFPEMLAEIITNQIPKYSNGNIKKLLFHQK
Chain of Cytochrome P450 3A4 (Homo sapiens) (P08684 whole entry, looked up): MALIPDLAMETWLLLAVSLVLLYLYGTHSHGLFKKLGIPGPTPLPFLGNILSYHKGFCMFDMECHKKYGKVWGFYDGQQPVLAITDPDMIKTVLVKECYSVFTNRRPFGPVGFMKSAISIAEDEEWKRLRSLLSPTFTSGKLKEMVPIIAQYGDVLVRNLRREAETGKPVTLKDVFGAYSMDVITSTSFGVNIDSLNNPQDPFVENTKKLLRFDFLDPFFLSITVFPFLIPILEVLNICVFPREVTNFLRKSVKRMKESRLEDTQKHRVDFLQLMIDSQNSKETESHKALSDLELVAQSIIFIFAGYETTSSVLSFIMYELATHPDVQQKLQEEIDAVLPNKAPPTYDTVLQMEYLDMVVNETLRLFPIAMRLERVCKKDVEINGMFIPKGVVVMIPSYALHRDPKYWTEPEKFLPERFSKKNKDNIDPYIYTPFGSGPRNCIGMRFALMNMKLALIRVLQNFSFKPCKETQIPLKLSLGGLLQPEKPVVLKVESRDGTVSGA
Chain of Lysosomal acid glucosylceramidase (Homo sapiens) (P04062 whole entry, looked up): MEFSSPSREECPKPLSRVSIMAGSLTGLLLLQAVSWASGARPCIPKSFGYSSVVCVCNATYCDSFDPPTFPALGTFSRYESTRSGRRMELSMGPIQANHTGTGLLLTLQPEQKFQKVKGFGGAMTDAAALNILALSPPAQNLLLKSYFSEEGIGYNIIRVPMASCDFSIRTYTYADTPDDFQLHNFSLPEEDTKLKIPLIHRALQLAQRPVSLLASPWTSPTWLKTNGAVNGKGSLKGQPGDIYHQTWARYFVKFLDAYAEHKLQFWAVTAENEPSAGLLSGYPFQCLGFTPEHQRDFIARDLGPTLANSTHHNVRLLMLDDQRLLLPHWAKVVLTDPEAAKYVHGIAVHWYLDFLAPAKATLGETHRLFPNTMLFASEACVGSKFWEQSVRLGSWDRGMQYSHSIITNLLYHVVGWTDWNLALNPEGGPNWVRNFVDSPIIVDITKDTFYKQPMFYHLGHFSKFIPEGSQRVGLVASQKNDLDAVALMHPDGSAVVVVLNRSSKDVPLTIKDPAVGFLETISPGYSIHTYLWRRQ
Chain of 3',5'-cyclic-AMP phosphodiesterase 4B (Homo sapiens) (Q07343 whole entry, looked up): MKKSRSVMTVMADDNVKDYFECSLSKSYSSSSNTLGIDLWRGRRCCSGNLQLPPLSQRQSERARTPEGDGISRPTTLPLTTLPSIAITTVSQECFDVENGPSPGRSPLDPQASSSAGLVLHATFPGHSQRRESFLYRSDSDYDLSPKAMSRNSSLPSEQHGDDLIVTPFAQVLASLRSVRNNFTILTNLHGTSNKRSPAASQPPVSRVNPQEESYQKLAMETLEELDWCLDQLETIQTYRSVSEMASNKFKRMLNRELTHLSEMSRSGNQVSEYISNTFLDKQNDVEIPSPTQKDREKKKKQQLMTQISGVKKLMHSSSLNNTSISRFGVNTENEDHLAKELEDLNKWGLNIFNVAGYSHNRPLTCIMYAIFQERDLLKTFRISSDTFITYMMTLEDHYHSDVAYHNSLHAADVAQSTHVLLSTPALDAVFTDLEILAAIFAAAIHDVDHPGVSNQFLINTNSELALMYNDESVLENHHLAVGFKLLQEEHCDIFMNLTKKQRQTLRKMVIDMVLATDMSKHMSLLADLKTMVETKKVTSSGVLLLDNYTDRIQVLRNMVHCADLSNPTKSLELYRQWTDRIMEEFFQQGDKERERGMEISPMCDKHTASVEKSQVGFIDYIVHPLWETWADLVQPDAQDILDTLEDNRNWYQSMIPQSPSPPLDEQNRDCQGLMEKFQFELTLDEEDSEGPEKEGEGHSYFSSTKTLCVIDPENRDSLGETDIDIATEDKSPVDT
Chain of Ubiquitin carboxyl-terminal hydrolase 1 (Homo sapiens) (O94782 whole entry, looked up): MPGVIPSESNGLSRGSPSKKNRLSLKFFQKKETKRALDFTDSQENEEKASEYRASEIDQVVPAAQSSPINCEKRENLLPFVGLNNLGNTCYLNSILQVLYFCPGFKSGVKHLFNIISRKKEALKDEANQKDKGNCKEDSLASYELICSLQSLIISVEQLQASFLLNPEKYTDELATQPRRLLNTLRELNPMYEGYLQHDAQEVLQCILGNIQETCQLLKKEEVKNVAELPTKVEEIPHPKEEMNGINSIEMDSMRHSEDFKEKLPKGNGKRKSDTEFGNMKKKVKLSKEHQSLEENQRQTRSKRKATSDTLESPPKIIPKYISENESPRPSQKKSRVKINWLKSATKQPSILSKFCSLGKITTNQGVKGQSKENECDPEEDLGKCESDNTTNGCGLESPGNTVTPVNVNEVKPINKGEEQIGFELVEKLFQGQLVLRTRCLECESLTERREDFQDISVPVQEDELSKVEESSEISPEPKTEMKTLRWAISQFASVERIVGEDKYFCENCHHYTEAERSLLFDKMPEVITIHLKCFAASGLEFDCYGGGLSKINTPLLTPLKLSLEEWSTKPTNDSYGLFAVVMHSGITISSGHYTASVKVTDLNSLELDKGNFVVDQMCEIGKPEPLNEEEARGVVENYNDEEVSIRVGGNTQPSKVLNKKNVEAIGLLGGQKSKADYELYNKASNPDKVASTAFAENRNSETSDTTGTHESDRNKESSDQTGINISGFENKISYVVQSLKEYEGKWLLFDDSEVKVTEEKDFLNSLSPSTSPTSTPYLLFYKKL
Chain of Cytochrome P450 2C19 (Homo sapiens) (P33261 whole entry, looked up): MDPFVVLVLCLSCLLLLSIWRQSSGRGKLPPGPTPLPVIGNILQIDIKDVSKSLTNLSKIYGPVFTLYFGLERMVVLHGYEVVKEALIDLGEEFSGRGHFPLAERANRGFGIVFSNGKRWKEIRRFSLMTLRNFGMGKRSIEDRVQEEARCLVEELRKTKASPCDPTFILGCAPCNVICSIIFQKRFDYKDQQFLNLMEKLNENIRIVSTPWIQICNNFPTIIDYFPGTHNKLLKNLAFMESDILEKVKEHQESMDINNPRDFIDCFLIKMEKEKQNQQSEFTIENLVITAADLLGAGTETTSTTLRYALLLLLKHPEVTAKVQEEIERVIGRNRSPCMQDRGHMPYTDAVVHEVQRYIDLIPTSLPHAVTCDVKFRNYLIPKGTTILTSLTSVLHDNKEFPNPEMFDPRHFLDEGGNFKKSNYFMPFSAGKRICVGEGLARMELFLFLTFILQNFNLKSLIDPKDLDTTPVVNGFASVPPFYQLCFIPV

As for `Cc1ccccc1-c1cncnc1NCCN1CCOCC1`, the Potency in experiment [1] was > 11.4 µM (inactive); in experiment [3] it was 15.8 µM (active); in experiment [5], > 46 µM (inactive); in [6], > 46 µM (inactive); in experiment [9], 1.58 µM (active). Further, the activity change, negative = inhibition in experiment [2] was 24.4% (inactive); in experiment [13], 4.31% (inactive). Further, the activity, negative = inhibition in experiment [4] is 7.48% (inactive). Moreover, the Potency entry in experiment [7], in experiment [8], in experiment [10], in [11] and in experiment [14] was “inactive” in each case. In experiment [12], the outcome was inactive. The max response came to 0.273% in experiment [13] (setting [17]) and 3.28% in [13] (setting [18]).

With `COc1ccc(NC(=O)N2CC[C@@]3(CCCN(C(=O)c4cc(C(F)(F)F)cc(C(F)(F)F)c4)C3)C2)cc1`, the Potency is > 11.4 µM (inactive) in experiment [1] and > 46 µM (inactive) in experiment [6]. In addition, the figures for the activity change, negative = inhibition in experiment [2], in [15] and in experiment [13] were -20.8% (inactive), 12.7% (inactive) and 6.21% (inactive), respectively. The Potency result in [3], in experiment [7], in [8] and in experiment [10] was “inactive” in each case. Moreover, the activity, negative = inhibition in experiment [4] is -6.2% (inactive). Further, the max response was 0.894% in experiment [13] (setting [17]) and 10.8% in [13] (setting [18]).

As to `CS(=O)(=O)Nc1cccc(-c2nc(N3CCNCC3)c3ccccc3n2)c1`, the Potency was > 11.4 µM (inactive) in experiment [1], 20 µM (active) in [3], > 46 µM (inactive) in experiment [5] and > 46 µM (inactive) in experiment [6]. The activity change, negative = inhibition was 5.71% (inactive) in [2] and 5.5% (inactive) in experiment [13]. The activity, negative = inhibition in [4] was 2.63% (inactive). The Potency result in [7], in experiment [8], in [11] and in experiment [14] was “inactive” in each case. Further, in experiment [12], the result was inactive. Besides, the max response in experiment [13] (setting [17]) was 12.3%; in experiment [13] (setting [18]), 18.5%.

On to `Cc1noc(C)c1C(=O)N1CCC[C@@]2(CCN(Cc3cc(C(F)(F)F)cc(C(F)(F)F)c3)C2)C1`, for which the figures for the Potency in [1] and in experiment [6] were > 11.4 µM (inactive) and > 46 µM (inactive), respectively. The activity change, negative = inhibition was 1.15% (inactive) in experiment [2], 14.8% (inactive) in experiment [15] and 4.37% (inactive) in experiment [13]. In addition, the Potency entry in [3], in [7], in [8], in experiment [10] and in [16] was “inactive” in each case. Moreover, the activity, negative = inhibition in [4] was 1.36% (inactive). Besides, the max response was 12.5% in [13] (setting [17]) and 19.6% in experiment [13] (setting [18]).

Turning to `COc1ccccc1CN1CC[C@@]2(CCCN(C(=O)c3cc(C(F)(F)F)cc(C(F)(F)F)c3)C2)C1`, the Potency in experiment [1] is > 11.4 µM (inactive); in [3], 15.8 µM (active); in [6] it was > 46 µM (inactive). The activity change, negative = inhibition in experiment [2] was -0.111% (inactive); in [13], 2.5% (inactive). The activity, negative = inhibition in experiment [4] is 4.98% (inactive). In addition, the Potency result in experiment [7] and in experiment [8] was “inactive” throughout. Besides, the max response in [13] (setting [17]) is 2.09%; in experiment [13] (setting [18]), 7.48%.
